High-throughput results deposited in PubChem by several laboratories.
Jurkat NFkB inh: inhibitors of the PMA/ionomycin-induced NF-kB reporter in Jurkat cells; PMA/ionomycin-induced NF-kB luciferase reporter, luminescence; inhibition, % at 4 µM; actives 0.53% (n = 330,000); AID 435003; in the data active = inhibition above about 50%
Beta cell apopt: blocks beta cell apoptosis | INS-1E cytokine-induced death, ATP luminescence, 48 h; percent of positive-control rescue, neutral wells zero | protection from apoptosis, % (concentration not given with the values) | actives 0.8% (n = 300,000) | AID 435005;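 active = Every replicate reaches about 75%, or at least half do and their mean reaches it too, limit read from the data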;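 note: higher means more ATP so stronger rescue from cytokine killing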
Mdm2 MdmX PPI: human Mdm2/MdmX binding inhibition; O15151+Q00987; SaOS-2 split-luciferase Mdm2/MdmX complementation, luminescence; inhibition, % at 8 µM; actives 3% (n = 330,000);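 active = inhibition of at least 50% at 8 µM in the primary screen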
Target sequence (O15151 whole entry, looked up): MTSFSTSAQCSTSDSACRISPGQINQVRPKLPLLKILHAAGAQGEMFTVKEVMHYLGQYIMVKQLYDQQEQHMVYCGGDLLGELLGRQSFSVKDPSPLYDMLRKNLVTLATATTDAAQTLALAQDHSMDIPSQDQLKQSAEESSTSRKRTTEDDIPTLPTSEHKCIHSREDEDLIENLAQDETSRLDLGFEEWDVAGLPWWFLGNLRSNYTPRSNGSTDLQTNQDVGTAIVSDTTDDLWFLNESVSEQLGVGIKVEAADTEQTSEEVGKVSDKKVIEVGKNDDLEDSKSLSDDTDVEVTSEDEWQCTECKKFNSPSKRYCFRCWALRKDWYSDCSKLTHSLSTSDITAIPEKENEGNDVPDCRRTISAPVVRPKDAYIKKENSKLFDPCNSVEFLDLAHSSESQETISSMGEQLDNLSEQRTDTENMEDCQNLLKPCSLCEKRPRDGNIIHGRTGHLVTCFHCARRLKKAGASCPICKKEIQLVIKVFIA
Target sequence (Q00987 whole entry, looked up): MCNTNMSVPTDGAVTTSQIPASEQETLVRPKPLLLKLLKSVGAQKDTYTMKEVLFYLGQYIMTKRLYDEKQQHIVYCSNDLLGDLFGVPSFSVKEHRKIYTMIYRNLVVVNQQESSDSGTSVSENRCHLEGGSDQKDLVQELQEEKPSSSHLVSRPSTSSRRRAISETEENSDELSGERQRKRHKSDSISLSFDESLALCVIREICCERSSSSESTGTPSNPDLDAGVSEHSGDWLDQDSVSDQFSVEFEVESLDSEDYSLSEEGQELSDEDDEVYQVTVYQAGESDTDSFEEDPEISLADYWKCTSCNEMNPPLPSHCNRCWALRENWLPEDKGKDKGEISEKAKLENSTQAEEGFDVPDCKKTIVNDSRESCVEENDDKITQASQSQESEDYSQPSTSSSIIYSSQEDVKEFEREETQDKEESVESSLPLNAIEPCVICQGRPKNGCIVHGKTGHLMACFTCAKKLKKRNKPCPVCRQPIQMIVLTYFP
Gli-Sufu block: antagonists of Gli-Sufu signaling | Sufu-KO-LIGHT fibroblasts, Gli luciferase reporter luminescence | inhibition, % at 5 µM | actives 0.74% (n = 340,000) | AID 588413;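 active = inhibition above about 55%, limit read from the data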
697 NFkB inh: inhibitors of the PMA/ionomycin-induced NF-kB reporter in 697 B cells | 697 B-cell NF-kB luciferase reporter, 16 h | inhibition, % at 4 µM | actives 0.33% (n = 330,000) | AID 435022; in the data active = inhibition above about 35%
Jurkat NFkB conf: inhibitors of the PMA/ionomycin-induced NF-kB reporter in Jurkat cells, retest. inhibition, % at 4 µM. AID 435020. Jurkat NF-kB luciferase, 16 h. actives 27% (n = 2,700). shares compounds with Jurkat NFkB inh;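 active = inhibition reaching about 45% at 4 µM in either replicate, limit read from the data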
697 NFkB conf: lowers PMA/ionomycin-induced NF-kB signal in 697 B cells; shares compounds with 697 NFkB inh; inhibition, % at 4 µM; AID 449746; actives 35% (n = 2,000); 697 B-cell NF-kB luciferase, 16 h; in the data active = inhibition mostly above about 28%, no sharp cut-off; inactive = mostly below about 22%
Numbers stand for hits; 0 = inactive; - = no result shown. Only a sample is shown.

SMILES	Jurkat NFkB inh	Beta cell apopt	Mdm2 MdmX PPI	Gli-Sufu block	697 NFkB inh	Jurkat NFkB conf	697 NFkB conf
CCCCc1ccc(-c2ccc(Br)cc2O)nc1	0	0	0	0	0	0	0
COc1cc(NC(=O)COc2cc(O)c3c(c2)OC(C)(C)CC3=O)cc(OC)c1OC	58	110	0	70	59	76	48
COc1ccc(CC(=O)Nc2ccc(S(=O)(=O)Nc3onc(C)c3C)cc2)cc1OC	0	0	0	0	0	-	-
O=C(Cc1n[nH]c(=O)c2ccccc12)Nc1cccc(S(=O)(=O)N2CCCCCC2)c1	0	0	0	0	0	-	-
Cc1nc(Nc2ccccc2)sc1-c1ccccc1	0	0	0	0	0	0	0
C=CC(=O)N1C/C(=C/c2ccccc2)C(=O)/C(=C\c2ccccc2)C1	-	-	-	0	-	-	-
Cc1ccccc1CN1C(=O)c2ccccc2S(=O)c2ccc(C(=O)NCCCN3CCOCC3)cc21 (configuration not stated)	0	0	0	0	0	-	-
Fc1cccc(/C=N/Nc2ccc3ccccc3n2)c1	0	0	0	0	0	-	0
O=C(/C=C/c1ccc(Cl)cc1Cl)c1nc2ccccc2[nH]1	0	0	0	0	0	-	-
CCCc1c(C(=O)N/N=C(\C)CCc2ccccc2)nnn1-c1nonc1N	0	0	0	0	0	-	-
O=C(NCc1ccco1)c1cccc2c1C(=O)c1ccc(N3CCC(Cc4ccccc4)CC3)cc1S2(=O)=O	0	0	0	0	0	-	-
CN=c1scc(C)n1/N=C/c1ccc(O)cc1O	0	0	0	0	0	0	0
C/C(=N\Nc1cccc2cccnc12)c1ccccn1	0	0	0	0	0	0	0
NC(=O)c1ccc(NC(=O)CS(=O)(=O)c2cn(CC(=O)N3CCCCC3)c3ccccc23)cc1	0	0	0	0	0	-	-
CCCCc1ccc(-c2ccc(C)cc2O)nc1	0	-	0	0	0	0	0
Cc1ccc2nc(C)c3c(c2c1)OC(C(C)(Cl)Br)C3 (configuration not stated)	0	0	0	0	0	-	-
Clc1ccc(/C=C/c2nc3ccccc3[nH]2)c(Cl)c1	0	0	0	0	0	-	0
Cc1ccccc1CC1SC(N=C(N)N)=NC1=O (configuration not stated)	0	-	0	0	0	-	-
CCCCn1c(=O)[nH]c(=O)c2c1nc(-c1ccc(CC)c([N+](=O)[O-])c1)n2C	0	0	0	-	0	-	-
O=C(Nc1nc2ccccc2[nH]1)c1ccc(OC(F)F)cc1	0	0	0	0	0	0	0
Nc1nc(Nc2ccc(Cl)cc2)nc2ccccc12	0	0	0	0	0	0	0
COc1ccc(N(C(=O)c2cnccn2)C(C(=O)NC2CCCCC2)c2ccc(Cl)cc2)cc1 (configuration not stated)	0	0	0	0	0	-	-
NC(=S)c1ncc(C(F)(F)F)cc1Cl	0	-	0	0	0	-	-
O=C1c2ccccc2C(=O)N1CCCCN(C(=O)c1cc2ccccc2oc1=O)c1ccc(F)cc1F	0	0	0	0	0	-	-
CCOc1ccc(S(=O)(=O)NCCC(=O)N2CC(C)CC(C)C2)cc1 (configuration not stated)	0	0	0	0	0	-	-
SMILES	Jurkat NFkB inh	Beta cell apopt	Mdm2 MdmX PPI	Gli-Sufu block	697 NFkB inh	Jurkat NFkB conf	697 NFkB conf
CCc1ccccc1NC(=S)Nn1cnnc1	0	0	0	-	0	-	-
Cc1ccc(C2=NN(S(C)(=O)=O)C(c3ccc4c(c3)OCO4)C2)cc1 (configuration not stated)	0	0	0	0	0	0	0
CC(C)(C)c1ccc(NC(=O)c2ccsc2)cc1	0	0	0	0	0	0	0
Oc1ccccc1-n1nc2ccc3nonc3c2n1	0	0	0	0	0	-	-
CCOc1ccc(CNCCc2ccc(S(N)(=O)=O)cc2)cc1	0	-	0	0	0	-	-
CC(C)(C)c1ccc(C(=O)N2CCCCCC2=O)cc1	54	0	0	0	71	67	66
Cc1cccc(N(Cc2ccccc2)C(=O)CN2C(=O)NC3(CCCCC3C)C2=O)c1 (configuration not stated)	0	0	0	0	0	-	-
Cc1ccc(N/C=C/C(=O)c2ccccc2)cc1Br	0	0	0	0	0	0	0
COc1cccc2oc3cc(C#CC4(O)CCCCC4)ccc3c(=O)c12	0	0	0	0	0	0	0
CC1CN(C(=O)CCC(=O)NCc2ccccc2)c2ccccc2S1 (configuration not stated)	0	0	0	0	0	-	-
CCc1ccc(N(CC(=O)NCC2CCCO2)C(=O)CCC(=O)Nc2nccs2)cc1 (configuration not stated)	0	0	0	0	0	-	-
CCOC(=O)C1CCN(C(=O)CCc2c(C)nc3cc(-c4ccccc4)nn3c2C)CC1	0	0	0	0	0	-	-
Cc1ccc(NC(=O)Cn2nc(C)c3ccccc3c2=O)cc1F	0	0	0	0	0	-	-
Cc1ccc(-c2noc(-c3ccccc3Br)n2)cc1	0	0	0	0	0	0	0
O=C(NCc1ccc(F)cc1)c1cccc2c1C(=O)c1ccc(Cl)cc1S2(=O)=O	0	0	0	-	0	-	-
